Among the test systems are HCT-15 colon; HT29 colon; SNB-75 CNS; SNB-19 CNS; U251 CNS; SK-MEL-5 melanoma; LOX IMVI melanoma; SK-MEL-28 melanoma; PC-3 prostate; UACC-62 melanoma.
Holding throughout (assay): NCI-60 one-dose screen, 48 h (100 = growth as untreated, 0 = no growth, -100 = all killed)
Common to all, as to conditions: 10 µM unless noted

The record followed here is PubChem BioAssay (NCI).

Compounds without any hit were thinned out: in the full panel of roughly 83,000, 20% have a hit.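 Results are percent growth after 48 hours of single-concentration exposure. 100 means growth as in untreated cells, lower positive values show inhibition; negative values down to -100 show cell death.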 A number with no mark means an inactive call. The source made the active and inactive calls. The calls were made as follows: active = growth percent below 10; inactive = the rest.

Consider `Cc1nc2cc(Nc3nc(NCCO)nc(Nc4ccc(F)cc4)n3)ccc2n1Cc1ccccc1`, for which the growth in the test on HCT-15 colon was 100%; in the test on HT29 colon it was 71.9%; in the test on SNB-75 CNS, 102%; in the test with SNB-19 CNS it was 100%; in the test on U251 CNS, 86.3%; in the test on SK-MEL-5 melanoma it was 80.3%. The results for the growth in the test with LOX IMVI melanoma and in the test with SK-MEL-28 melanoma were 81.9% and 108%, respectively.
For the compound `COc1cc(C2=NN(c3ccc(S(N)(=O)=O)cc3)C(c3ccc(Cl)cc3)C2)cc(OC)c1OC` (stereo not given), the growth was 43.1% in the test with HCT-15 colon; 32.1% in the test with HT29 colon; 41.5% in the test on SNB-75 CNS; 56.5% in the test with SNB-19 CNS; 23.9% in the test with U251 CNS; 27.5% in the test on SK-MEL-5 melanoma. In addition, the figures for the growth in the test with LOX IMVI melanoma and in the test with SK-MEL-28 melanoma were 42.5% and 44.3%, respectively.
Consider `COc1ccc(-c2nc(Nc3ccc(F)cc3)nc(Nc3ccc4c(c3)nc(C)n4Cc3ccccc3)n2)cc1`, for which the growth in the test on HCT-15 colon is 33.4%; in the test on HT29 colon it was 8.87% (active); in the test on SNB-75 CNS, 68%; with SNB-19 CNS it was 60.7%; in the test on U251 CNS it was 39.2%; in the test with SK-MEL-5 melanoma, 47.1%. Moreover, the growth in the test on LOX IMVI melanoma is 38.9%.
On to `COC(=O)c1ccc(C(=O)Nc2ccccc2N)cc1`, for which the growth is 83.9% in the test on HCT-15 colon; 86.9% in the test with HT29 colon; 78.4% in the test on SNB-75 CNS; 85.6% with SNB-19 CNS; 72.1% in the test on U251 CNS; 65.3% with PC-3 prostate. In addition, the growth in the test on UACC-62 melanoma was 61.2%; with LOX IMVI melanoma, 97.7%; with SK-MEL-28 melanoma, 94.6%.
On to `CN1CCC(OC2c3ccccc3CCc3ccccc32)CC1`, for which the growth is 98.8% in the test on HCT-15 colon; 90.1% in the test with HT29 colon; 65.7% in the test on SNB-75 CNS; 99.2% with SNB-19 CNS; 92.5% with U251 CNS; 78.3% with PC-3 prostate. Further, the growth in the test on UACC-62 melanoma is 98.4%; in the test with LOX IMVI melanoma it was 91.1%; with SK-MEL-28 melanoma, 94.2%.
For `Cc1nc2cc(Nc3nc(NCCN)nc(Nc4ccc(F)cc4)n3)ccc2n1Cc1ccccc1`, the growth in the test on HCT-15 colon is 100%; in the test on HT29 colon, 35.1%; with SNB-75 CNS, 84.2%; in the test with SNB-19 CNS, 91.6%; in the test on U251 CNS it was 77.4%; in the test with LOX IMVI melanoma, 58.2%. In the test with SK-MEL-28 melanoma, the growth is 107%.
As to `CCOC(=O)c1cn2c3c(cc(F)cc3c1=O)C(CC)c1ccccc1C2` (stereo not given), the growth in the test with HCT-15 colon was 57.8%; with HT29 colon, 95.9%; in the test with SNB-75 CNS, 92.3%; in the test with SNB-19 CNS, 103%; in the test with U251 CNS, 83.8%; with PC-3 prostate, 81.6%. For the same compound, the growth was 105% in the test on UACC-62 melanoma, 84.9% in the test on LOX IMVI melanoma and 98.9% with SK-MEL-28 melanoma.
Take `Cc1nn(-c2ccccc2)c2nc3nc4c(c(N)c3c(-c3ccc(Cl)cc3)c12)CCC4`: the growth in the test with HCT-15 colon was 76.5%; in the test on HT29 colon, 55.2%; in the test on SNB-75 CNS it was 86.2%; in the test with SNB-19 CNS it was 111%; with PC-3 prostate, 88.2%; in the test on SK-MEL-5 melanoma, 99.4%. Besides, the growth with UACC-62 melanoma is 102%; with LOX IMVI melanoma, 62.5%; in the test with SK-MEL-28 melanoma it was 96.9%.
In the case of `Nc1nc(N)c(N=Nc2c(Br)cc(S(N)(=O)=O)cc2Br)c(N)n1`, the growth in the test on HCT-15 colon is 114%; in the test on HT29 colon it was 115%; in the test with SNB-75 CNS, 90.6%; with SNB-19 CNS, 97.5%; in the test on PC-3 prostate it was 95.1%; with SK-MEL-5 melanoma, 98.2%. Moreover, the growth in the test on UACC-62 melanoma is 91.8%; with LOX IMVI melanoma it was 110%; with SK-MEL-28 melanoma, 99.5%.
Take `COc1ccc(-c2c3c(N)c4c(nc3nc3c2c(C)nn3-c2ccccc2)CCCC4)cc1`: the growth was 68.2% with HCT-15 colon; 21.1% in the test with HT29 colon; 78.6% with SNB-75 CNS; 103% with SNB-19 CNS; 64.9% with PC-3 prostate; 90.9% in the test with SK-MEL-5 melanoma. The values for the growth with UACC-62 melanoma, with LOX IMVI melanoma and with SK-MEL-28 melanoma were 92.9%, 92.6% and 96.9%, respectively.
In the case of `CCCC1=NNC(=O)C1`, the growth was 103% in the test with HCT-15 colon; 103% in the test with HT29 colon; 93.8% with SNB-75 CNS; 103% in the test on SNB-19 CNS; 91.1% with PC-3 prostate; 104% with SK-MEL-5 melanoma. Also, the growth with UACC-62 melanoma was 114%; with LOX IMVI melanoma, 108%; in the test with SK-MEL-28 melanoma, 104%.
`Cc1nc2cc(Nc3nc(Nc4ccc(F)cc4)nc(-c4cccs4)n3)ccc2n1Cc1ccccc1`: the growth was 30.3% in the test on HCT-15 colon; 20.5% in the test on HT29 colon; 52.2% in the test on SNB-75 CNS; 66.7% with SNB-19 CNS; 29.4% in the test with PC-3 prostate; 76.5% in the test on SK-MEL-5 melanoma. The results for the growth with UACC-62 melanoma, in the test with LOX IMVI melanoma and with SK-MEL-28 melanoma were 61.5%, 64.8% and 74.3%, respectively.
Consider `COc1nc2c(cc1S(=O)(=O)c1ccccc1)CCc1c-2cnn1-c1cccc(Cl)c1`, for which the growth in the test with HCT-15 colon was 71%; in the test with HT29 colon, 54.9%; with SNB-75 CNS it was 85.5%; with SNB-19 CNS it was 98.2%; in the test with PC-3 prostate it was 64.4%; in the test with SK-MEL-5 melanoma it was 88%. For the same compound, the growth in the test on UACC-62 melanoma was 71.2%; in the test with LOX IMVI melanoma, 93.9%; with SK-MEL-28 melanoma it was 86.4%.
As to `CCCCC(=O)N/N=C/c1cc(I)cc(I)c1O`, the growth was 15.6% in the test with HCT-15 colon; 56.2% in the test with HT29 colon; 62.8% with SNB-75 CNS; 62.9% in the test with SNB-19 CNS; 47% with PC-3 prostate; 78.9% with SK-MEL-5 melanoma. Besides, the growth in the test on UACC-62 melanoma was 38.8%; with LOX IMVI melanoma, 38.9%; in the test on SK-MEL-28 melanoma it was 58.8%.
